The values that follow come from PubChem BioAssay AID1508622 (National Center for Advancing Translational Sciences (NCATS), 2021).

This test in a line: Confirmatory qHTS for Identification of Small Molecule Activators of Huntingtin-Antisense Promoter Activity. As to conditions: HEK293 HTT-AS promoter firefly luciferase reporter, 24 h; series mostly up to 57.5 µM. The procedure, abridged: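 2,500 luciferase reporter HEK293 cells/well; 24 h culture; cpds up to 57.5 uM final, PTC124 50 uM ctrl; 24 h, 37C; Dual-Glo FLuc reagent, 10 min RT; lum. Norm.: vehicle 0%, zero RLU -100%.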
(In general: qHTS replaces the single test concentration by a dilution series.)

Activity calls are given as the source filed them. Where a call stands in place of a potency, no number is given. Calls follow the shape of the dose curve; as a rule, active = well fitted activation curve with a large enough effect; inconclusive = small, poorly fitted or top-dose-only effect; inactive = no such curve, though single readings can be large or run the other way.

In the case of `O=C(Nc1ccc2c(c1)CCCN2C(=O)c1cccs1)c1cccc(C(F)(F)F)c1`, the Potency entry was “inactive”.

Regarding `COc1cccc(NC(=O)/C(C#N)=C\c2cn(Cc3ccc(C)cc3)c3ccccc23)c1`, the Potency entry is “inactive”.

Take `CCn1c(=O)sc2cc(NS(=O)(=O)c3ccc(F)c(C)c3)ccc21`: the Potency entry is “inactive”.

Turning to `COc1ccc(-c2[nH]c3ccccc3c2SCCNC(=O)c2cc(OC)c(OC)c(OC)c2)cc1`, the Potency entry was “inactive”.

As to `COc1cc(CN(C(=O)c2ccc(OC(C)C)cc2)c2ccccn2)cc(OC)c1OC`, the Potency result was “inactive”.

For the molecule `CCOc1cc(CNC(=O)c2sc3ncnc(N(C)C4CCCCC4)c3c2C)ccc1OC`, the Potency result is “inactive”.

As for `CCCOc1ccc(C(=O)Nc2ccc(-c3cc4ccccc4oc3=O)c(C)c2)cc1`, the Potency entry was “inactive”.

On to `COc1cc(Nc2ncc3c(n2)CCN(Cc2cc(F)cc(F)c2)C3)cc(OC)c1`, for which the Potency entry was “inactive”.

On to `CCOc1ccc(CCNc2ncnc3onc(C)c23)cc1OCC`, for which the Potency result is “inactive”.

`Cc1nnc(N2CCC(C(=O)NCCc3ccccc3Cl)CC2)c2nn(-c3ccccc3)c(C)c12`: the Potency entry is “inactive”.

Turning to `COc1ccc(-n2nc3c(N4CCCC(C(=O)NCCc5ccc(C)cc5)C4)nnc(C)c3c2C)cc1` (stereo unspecified), the Potency entry was “inactive”.

For `CCc1cccc2sc(N3CCN(C(=O)c4cc5ccccc5cc4OC)CC3)nc12`, the Potency entry is “inactive”.

For the molecule `Cc1oc(-c2ccc(C(=O)NCCCOC(C)C)cc2)nc1CS(=O)(=O)c1ccccc1`, the Potency entry is “inactive”.

Regarding `CC(=O)N1CCCc2cc(S(=O)(=O)N(C)CC(=O)Nc3ccc(F)cc3Cl)ccc21`, the Potency entry is “inactive”.

As for `Cc1ccc(CN2CCSc3ccc(C(=O)NCC(C)c4ccccc4)cc32)cc1` (stereo unspecified), the Potency entry was “inactive”.

Consider `C[n+]1cc2c3c(ccc2c2ccc4cc5c(cc4c21)OCO5)OCO3`, for which the Potency entry was “inactive”.
